Assay results as given in PubChem BioAssay.
Unmarked numbers belong to inactive results. No rule for the calls is given here.

What follows are molecules tested on Aerobactin synthetase IucA (Klebsiella pneumoniae hvKP1) (assay: IucA enzyme inhibition, primary screen, biochemical, Spectrum library (AID 1346200;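 also: 100% = wells without compound and 0% = wells lacking enzyme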)). Settings: malachite green pyrophosphate, A620, at 8 µM, stronger effect = lower value.

| Structure (SMILES) | activity remaining |
| --- | --- |
| CCN1CCN(C(=O)NC(C(=O)N[C@@H]2C(=O)N3[C@@H]2SC(C)(C)[C@@H]3C(=O)O)c2ccccc2)C(=O)C1=O (stereo partly specified) | 104% |
| CCc1c2c(nc3ccc(OC(=O)N4CCC(N5CCCCC5)CC4)cc13)-c1cc3c(c(=O)n1C2)COC(=O)[C@]3(O)CC | 90% |
| CC(=O)OC1CCC2(C)C(=CC=C3C2CCC2(C)C3CCC2C(C)/C=C/C(C)C(C)C)C1(C)C (stereo unspecified) | 125% |
| OCCc1ccccc1 | 117% |
| O=c1cc(-c2cc(O)c(O)c(O)c2)oc2cc(O)cc(O)c12 | 101% |
| C=C1C[C@]23C[C@@]1(O)CC[C@H]2[C@@]12C=C[C@H](O)C(C)(C(=O)O1)[C@H]2[C@@H]3C(=O)O | 121% |
| COc1cc(O)cc(OC)c1OC | 104% |
| O=c1ccn([C@@H]2O[C@H](COP(=O)(O)OP(=O)(O)OP(=O)(O)O)[C@@H](O)[C@H]2O)c(=O)[nH]1 | 98% |
| O=C(O)c1cc(=O)c(O)c2c(O)c(O)c(O)cc2c1 | 104% |
| CC[C@]12CCCN3CCc4c(n(c5ccccc45)C(=O)C1)[C@@H]32 | 101% |
| CC(=O)O[C@@H]1CC2C(C)(C)CCC(=O)[C@]2(C)C2CC[C@@]3(C)[C@H](c4ccoc4)OC(=O)C4OC43[C@@]21C (stereo partly specified) | 113% |
| NC[C@H]1O[C@H](O[C@H]2[C@H](O)[C@@H](O[C@H]3O[C@H](CO)[C@@H](O)[C@H](N)[C@H]3O)[C@H](N)C[C@@H]2N)[C@H](N)[C@@H](O)[C@@H]1O | 108% |
| CC(C)c1cccc(O)c(=O)c1 | 123% |
| CC(=O)O[C@@H]1CC2C(C)(C)C(=O)C3OC3[C@]2(C)C2CC[C@@]3(C)[C@H](c4ccoc4)OC(=O)C4OC43[C@@]21C (stereo partly specified) | 101% |
| COc1ccccc1-c1coc2cc(OC)c(OC)c(OC)c2c1=O | 116% |
| COc1cc(OC)c2c(=O)c(O)c(-c3ccc(OC)c(OC)c3)oc2c1 | 107% |
| CC(C)c1ccc2c(c1)CCC1C(C)(C(N)=O)CCCC21C (stereo unspecified) | 103% |
| Cc1ncc(CO)c(CO)c1O | 102% |

| Structure (SMILES) | activity remaining |
| --- | --- |
| C[C@]12CCC3C(CC[C@H]4C[C@H](OS(=O)(=O)O)CC[C@]34C)C1CCC2=O (stereo partly specified) | 102% |
| CC1(C)CC[C@]2(C(=O)O)CC[C@]3(C)C(=CCC4[C@@]5(C)CC[C@@H](O)C(C)(C)C5CC[C@]43C)C2C1 (stereo partly specified) | 118% |
| COc1cc(/C=C/C(=O)O)ccc1O | 100% |
| CC(N)C12CC3CC(CC(C3)C1)C2 (stereo unspecified) | 115% |
| CC(=O)N[C@@H](Cc1c[nH]c2ccccc12)C(=O)O | 110% |
| C=CC1=C(C)/C(=C/c2[nH]c(Cc3[nH]c(/C=C4\NC(=O)C(C)=C4C=C)c(C)c3CCC(=O)O)c(CCC(=O)O)c2C)NC1=O | 112% |
| COC1=CC(=O)C(O)=C/C1=C\C=C\c1ccccc1 | 106% |
| CCN1C[C@]2(OC(=O)c3ccccc3NC(C)=O)CCC(OC)[C@]34C1[C@H](CC23)[C@@]1(O)CC(OC)[C@H]2CC4C1(O)[C@H]2OC (stereo partly specified) | 95.9% |
| CC1(C)C(=O)C=C[C@@]2(C)C1CC(=O)[C@@]1(C)C3=CC(=O)O[C@@H](c4ccoc4)[C@]3(C)CCC12 (stereo partly specified) | 107% |
| CC(=O)O[C@@H]1CC2C(C)(C)[C@H](O)C=C[C@]2(C)C2CC[C@@]3(C)[C@H](c4ccoc4)OC(=O)C4OC43[C@@]21C (stereo partly specified) | 107% |
| C[C@]12CCC3c4ccc(O)cc4CCC3C1CC[C@@H]2OC(=O)CCC1CCCC1 (stereo partly specified) | 124% |
| CC(=O)c1c(O)cc(O)cc1O | 94.3% |
| CC1(C)C(=O)C=C[C@@]2(C)C1C=C[C@]1(C)C2CC[C@@]2(C)[C@H](c3ccoc3)OC(=O)C3OC321 (stereo partly specified) | 102% |
| Cn1c(=O)[nH]c(=O)c2[nH]cnc21 | 109% |
| COc1cc(C(=O)NCCCCCC(=O)O)cc(OC)c1OC | 120% |
| CC(=O)OC[C@@]1(O)C[C@@]23CCC4c5ccoc5CC[C@]4(C)C2CC[C@@H]1C3 (stereo partly specified) | 119% |
| COc1ccc(-c2oc3cc(O[C@H]4O[C@H](CO)[C@@H](O)[C@H](O)[C@H]4O)c(OC)c(O)c3c(=O)c2OC)cc1O | 77.6% |
| COC(=O)C[C@H]1C(C)(C)C2(O)OC34CC2C(=O)[C@]1(C)C3CC[C@]1(C)C4=CC(=O)O[C@H]1c1ccoc1 (stereo partly specified) | 105% |
